# Compound activity from PubChem.
# Compounds with a hit are over-represented: about 12% of the library has one in this group of screens.
# Shiga inhibitor – blocks Shiga toxin action in Vero cells. Vero cells, Shiga toxin protein synthesis inhibition reporter. inhibition, % at 38.7 µM. 290,000 compounds, 9.2% hits. AID 2315; in the data active = inhibition mostly above about 28%, no sharp cut-off; inactive = mostly below about 43%; also: 0% is about no effect
# Sm TGR block – S. mansoni TGR enzyme inhibition; Q962Y6; purified TGR, DTNB reduction, TNB absorbance 405 nm; Potency, µM (top dose mostly 114 µM), without a hit: top-dose activity change, negative = inhibition, most hits filed as inhibitors; 360,000 compounds, 3% hits; AID 485364; active = well fitted inhibition curve with a large enough effect; inconclusive = small, poorly fitted or top-dose-only effect; inactive = no such curve, though single readings can be large or run the other way; also: potency is read from the fitted curve at half-maximal effect; % is scaled to controls: 0 for no effect and ±100 for the full control effect; nearly all actives have a fitted effect of over 60% in size
#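 TGR 20 nM + NADPH 100 uM (dispensed conc.), cpd preinc 15 min RT; start with NADPH (500 uM addition) then DTNB (15 mM addition). Kinetic TNB absorbance, 405 nm filter. Four-parameter Hill fit across titration.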
# CHX counter – counter-screen for Shiga toxin inhibitors: cycloheximide protein synthesis inhibition | cell reporter, cycloheximide protein synthesis inhibition counterscreen | 300,000 compounds, 12% hits | max response, % | AID 2314; in the data active = max response mostly above about 13%, no sharp cut-off; inactive = mostly below about 14%; also: read at 38.3 µM for the half of the compounds with a filed dose; 0% is about no effect
# FMDV antiviral – foot and mouth disease virus antiviral activity; FMDV antiviral cell-based qHTS; Potency, µM (doses to about 57.9 µM), inactives show at the top dose activity change, negative = inhibition, usual class: inhibitors; 410,000 compounds, 1.2% hits; calls by dose curve; tested in HEK293T cells; also: read-out not given here; potency is read from the fitted curve at half-maximal effect; % is scaled to controls: 0 for no effect and ±100 for the full control effect; nearly all actives have a fitted effect of over 45% in size
# Numbers without * were called inactive; ? = inconclusive; . = not tested or not shown; ! = not confirmed by another sample.
SMILES,Shiga inhibitor,Sm TGR block,CHX counter,FMDV antiviral
CCCCCCC[n+]1ccc(-c2cc[n+](CCCCCCC)cc2)cc1,-2,-26%,-1,-7%
O=C(Nc1ccc(Br)cc1)C1CC(c2c(F)cccc2Cl)=NO1 (stereo not drawn),16,2%,13*,39%
N#Cc1cc2c(nc1SCC(=O)N1CCCCC1)CCCCC2,100*,?,61*,-3%
CN(C)c1cccc(C(=O)NNC(=S)NC2CC3CCC2C3)c1 (stereo not drawn),56*,0%,32*,35%
CC(C)=CC(=O)Nc1ccccc1C(N)=O,-8,0%,2,13%
CCCCNC(=S)Nc1cc(S(=O)(=O)N2CCCCC2)ccc1C,-6,2µM*,0,-9%
CC(C)c1ccc(NC(=O)c2cc3c(=O)[nH]c4ccccc4c3n2C)cc1,.,8%,.,0%
CC(C)[C@H]1C(=O)N2CCC[C@H]2[C@]2(O)O[C@](NC(=O)[C@@H]3C=C4c5cccc6[nH]cc(c56)C[C@H]4N(C)C3)(C(C)C)C(=O)N12,-10,7.9µM*,-2,-9%
COC(=O)/C=C1\N/C(=N\c2nc(C)cc(C)n2)N(c2ccccc2)C1=O,-5,?,-3,?
Cc1ccccc1CNC(=O)C1CCCN(c2nnc(-n3c(C)ccc3C)s2)C1 (stereo not drawn),.,?,.,-12%
O=C(C1CCN(C2CC(=O)N(c3ccc(Cl)cc3)C2=O)CC1)N1CCOCC1 (stereo not drawn),-11,14µM*,-1,-5%
CCOP(=O)(OCC)C(NS(=O)(=O)c1ccccc1)C(Cl)(Cl)Cl (stereo not drawn),-1,14µM*,1,4%
NC(=O)c1ccc(C(=O)Nc2ccc([As](=O)(O)O)cc2)cc1,-4,45µM*,-2,.
COc1ccccc1NC(=O)Cn1c(=O)n(C)c(=O)c2sc3c(c21)COC(C)(C)C3,2,-6%,10,-17%
CCOC(=O)Nc1ccc(C)cc1NC(=O)OCC,-2,-2%,-1,-10%
Cc1ccc2[nH]c(CNC(=O)c3ccccc3F)cc2c1,51,4%,29*,32%
Nc1ccc(Oc2ccc([N+](=O)[O-])cc2[N+](=O)[O-])cc1,17,-16%,13,-20%
O=C1N=C(N2CCCC2)S/C1=C\c1cn[nH]c1-c1ccccc1,-6,-2%,5,.
NC(=O)c1cc(-c2ccccc2)sc1NC(=O)Cc1ccc(S(=O)(=O)N2CCOCC2)s1,-7,21%,-1,2%
CCc1ccccc1NC(=O)Cn1c(=O)n(CCc2ccccc2)c(=O)c2sc3ccccc3c21,.,-5%,.,-15%
COc1ccccc1/C=C/C=N/NC(=O)Cc1cccs1,73*,-9%,42*,46%
COc1ccc(Br)cc1CNC(=O)CCc1cn(Cc2ccc(C)cc2)c2ccccc12,.,6%,.,-14%
O=C(O)CC/C(=C\c1cc([N+](=O)[O-])ccc1Cl)c1nc2ccccc2s1,-7,5%,-3,-11%
CCOc1cc(/C=N/OC(C)=O)ccc1OCc1ccccc1,18,-4%,12*,29%
COc1cc(OC)c(C(=O)Nc2ccc3ccccc3c2)cc1OC,107*,-6%,43*,65%
SMILES,Shiga inhibitor,Sm TGR block,CHX counter,FMDV antiviral
Cc1ccc(-c2csc(Nc3ccc(S(N)(=O)=O)cc3)n2)o1,-3,1.8µM*,10,?
O=C(Cc1c[nH]c2ccccc12)N1CCc2ccccc21,87*,-11%,30*,55%
COc1cc(NC(=O)c2nn(C)c3c2COc2ccccc2-3)cc(OC)c1OC,.,32µM*,.,-14%
Cc1cc(C)cc(NC(=O)C2CCN(S(=O)(=O)c3c(C)noc3/C=C/c3ccco3)CC2)c1,.,-2%,.,-25%
O=C(Nc1ccc2oc(-c3cccnc3)nc2c1)c1cc2ccccc2o1,11,-3%,-6,-3%
Cc1ccccc1C(=O)Nc1nnc(S(=O)(=O)N(C)Cc2ccco2)s1,6,3.2µM*,14,24%
COc1ccc2[nH]cc(CCNc3nc(-c4c(C)noc4C)nc4ccccc34)c2c1,.,.,.,-16%
CN(C)c1ccc(C(CNC(=O)c2ccc(C(C)(C)C)cc2)N2CCOCC2)cc1 (stereo not drawn),.,-1%,.,-8%
Cc1ccc(-c2nc3cc(NC(=O)C(C)C)ccc3o2)cc1,95*,-1%,73*,-34%
O=C(N/N=C/c1cn(-c2ccccc2)nc1-c1cccnc1)c1ccccc1,5,-3%,-1,-12%
O=[N+]([O-])c1nn(-c2ccc3c(c2)OCCO3)n(O)c1=NCc1ccc(F)cc1Cl,131*,-6%,50*,27%
COc1ccc2c(CC(=O)Nc3ccc(C)cc3)coc2c1,.,4%,.,23%
Cc1ccc(/C=C2\SC(N3CCCC3)=NC2=O)cc1,28,.,7,.
COc1ccc(CNc2nc3c(c(=O)n(Cc4ccc(Cl)cc4)c(=O)n3C)n2C)cc1,-11,-4%,2,13µM*
CC1CCN(c2ccc(-c3cccc(NS(=O)(=O)c4ccc(Cl)s4)c3)nn2)CC1,.,4%,.,3%
O=C(NC(=S)Nc1ccccc1Br)C1CCC1,50*,4%,43*,-1%
O=C1C(Cl)=CC(=Nc2ccc(O)cc2)C=C1Cl,12,0.89µM*,12,21%
O=C1ON=C(c2ccccc2)/C1=C/c1ccco1,-8,20µM*,-3,32µM*
Oc1c(Cl)cc(Cl)cc1CNc1ccc(Br)cn1,73*,-23%,32*,14%
O=[N+]([O-])c1cc(Cl)ccc1Sc1ccccn1,-2,0%,-3,-23%
CCc1ccc(-c2cc(-c3n[nH]c(=S)n3CC)c3ccccc3n2)cc1,41*,-2%,32*,.
O=S(=O)(Nc1ccc(-c2cn3ccccc3n2)cc1)c1ccccc1,87*,18%,28*,19%
C/C(=N\NC(=O)c1ccn[nH]1)c1cn(C)nc1C,117*,-1%,44*,12%
CCOC(=O)c1[nH]c(C)c(CCC(=O)Nc2cccc(SC)c2)c1C,.,-1%,.,-15%
O=C1ON=C(c2ccccc2)/C1=C/c1ccc(-c2ccccc2[N+](=O)[O-])o1,27,11µM*,-2,28µM*
SMILES,Shiga inhibitor,Sm TGR block,CHX counter,FMDV antiviral
CCCCN(Cc1ccccc1)C(=O)c1oc(=O)c2ccccc2c1-c1ccc(C)cc1,.,-6%,.,0%
Cc1ccc(Nc2nnc(SCC(=O)NCCN3C(=O)CSC3=O)s2)cc1,31,5%,13*,24%
CC(C)OCCCn1c(=O)c2ccccc2n2c(-c3cc(Cl)ccc3O)nnc12,.,9%,.,-7%
CC(=O)c1ccc(OCc2cc(C(=O)N3CCN(c4ccccc4)CC3C)no2)cc1 (stereo not drawn),53*,-18%,48*,-8%
CCCNC(=O)c1cc(-c2ccc3c(c2)OCO3)on1,86*,-21%,31*,0%
CCOC(=O)c1[nH]c2c(c1Cc1ccccc1OC)C(=O)CC(c1ccc(OCC)cc1)C2 (stereo not drawn),.,5%,.,-4%
